Data from paper PMC5540273 (PLoS ONE, 2017).
Read-outs that look alike come from different tables or passages of the source.

What was measured:
MAPKAPK5 = conditions: concentration: 1 μM,replicates: in singlicate; n = 1
MARK1 = conditions: concentration: 1 μM,replicates: in singlicate; n = 1
MARK2 = conditions: concentration: 1 μM,replicates: in singlicate; n = 1
MARK3 = conditions: concentration: 1 μM,replicates: in singlicate; n = 1
MARK4 = conditions: concentration: 1 μM,replicates: in singlicate; n = 1
MAST1 = conditions: concentration: 1 μM,replicates: in singlicate; n = 1
MEK1 = test system: T1, MEK1; conditions: concentration: 1 μM,replicates: in singlicate; n = 1
T1 construct: gene MAP2K1

MEK2 = test system: T2, MEK2; conditions: concentration: 1 μM,replicates: in singlicate; n = 1
T2 construct: gene MAP2K2

MEK3 = test system: T3, MEK3; conditions: concentration: 1 μM,replicates: in singlicate; n = 1
T3 construct: gene MAP2K3

MEK4 = test system: T4, MEK4; conditions: concentration: 1 μM,replicates: in singlicate; n = 1
T4 construct: gene MAP2K4

MEK5 = test system: T5, MEK5; conditions: concentration: 1 μM,replicates: in singlicate; n = 1
T5 construct: gene MAP2K5

MEK6 = test system: T6, MEK6; conditions: concentration: 1 μM,replicates: in singlicate; n = 1
T6 construct: gene MAP2K6

MELK = conditions: concentration: 1 μM,replicates: in singlicate; n = 1
MERTK = conditions: concentration: 1 μM,replicates: in singlicate; n = 1
MET = conditions: n = 1
MINK = test system: T7, MINK; conditions: concentration: 1 μM,replicates: in singlicate; n = 1
T7 construct: gene MINK1

MKK7 = conditions: concentration: 1 μM,replicates: in singlicate; n = 1
MKNK1 = conditions: concentration: 1 μM,replicates: in singlicate; n = 1
MKNK2 = conditions: concentration: 1 μM,replicates: in singlicate; n = 1
MLCK = test system: T8, MLCK; conditions: concentration: 1 μM,replicates: in singlicate; n = 1
T8 construct: gene MYLK3

[1] = concentration: 1 μM,replicates: in singlicate
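Also: KINOMEscan kinase panel screen.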

Cl.c1ccc(Oc2ccc(Nc3ccnc4cc(-c5ccc(CN6CCNCC6)o5)ccc34)cc2)nc1 [GW567142]
%Inh (MAPKAPK5): 0%
%Inh (MARK1): 0%
%Inh (MARK2): 0%
%Inh (MARK3): 39%
%Inh (MARK4): 0%
%Inh (MAST1): 0%
%Inh (MEK1): 87%
%Inh (MEK2): 90.9%
%Inh (MEK3): 0%
%Inh (MEK4): 19%
%Inh (MEK5): 99.9%
%Inh (MEK6): 16%
%Inh (MELK): 0%
%Inh (MERTK): 0%
%Inh (MET; [1]): 0%
%Inh (MINK): 27%
%Inh (MKK7): 11%
%Inh (MKNK1): 0%
%Inh (MKNK2): 42%
%Inh (MLCK): 4%

Cn1ccc2ncnc(Oc3ccc(NC(=O)Nc4cncc(C(F)(F)F)c4)c(Cl)c3)c21
%Inh (MAPKAPK5): 0%
%Inh (MARK1): 0%
%Inh (MARK2): 23%
%Inh (MARK3): 0%
%Inh (MARK4): 11%
%Inh (MAST1): 6%
%Inh (MEK1): 0%
%Inh (MEK2): 0%
%Inh (MEK3): 0%
%Inh (MEK4): 1%
%Inh (MEK5): 22%
%Inh (MEK6): 0%
%Inh (MELK): 0%
%Inh (MERTK): 81%
%Inh (MET; [1]): 12%
%Inh (MINK): 0%
%Inh (MKK7): 0%
%Inh (MKNK1): 0%
%Inh (MKNK2): 0%
%Inh (MLCK): 0%

CC(=O)c1c(-c2ccncc2)[nH]c(-c2ccncc2)c1C [GW493036]
%Inh (MAPKAPK5): 0%
%Inh (MARK1): 0%
%Inh (MARK2): 0%
%Inh (MARK3): 10%
%Inh (MARK4): 0%
%Inh (MAST1): 36%
%Inh (MEK1): 0%
%Inh (MEK2): 0%
%Inh (MEK3): 0%
%Inh (MEK4): 40%
%Inh (MEK5): 2%
%Inh (MEK6): 0%
%Inh (MELK): 0%
%Inh (MERTK): 0%
%Inh (MET; [1]): 11%
%Inh (MINK): 29%
%Inh (MKK7): 0%
%Inh (MKNK1): 14%
%Inh (MKNK2): 46%
%Inh (MLCK): 0%

c1ccc(Oc2ccc(Nc3ccnc4ccc(-c5ccccn5)cc34)cc2)cc1 [GW407034]
%Inh (MAPKAPK5): 0%
%Inh (MARK1): 0%
%Inh (MARK2): 0%
%Inh (MARK3): 0%
%Inh (MARK4): 0%
%Inh (MAST1): 2%
%Inh (MEK1): 85%
%Inh (MEK2): 66%
%Inh (MEK3): 0%
%Inh (MEK4): 16%
%Inh (MEK5): 99.9%
%Inh (MEK6): 0%
%Inh (MELK): 0%
%Inh (MERTK): 9%
%Inh (MET; [1]): 16%
%Inh (MINK): 0%
%Inh (MKK7): 0%
%Inh (MKNK1): 0%
%Inh (MKNK2): 17%
%Inh (MLCK): 13%

Cl.Nc1n[nH]c2cc(-c3ccccn3)ccc12 [GSK2189892]
%Inh (MAPKAPK5): 0%
%Inh (MARK1): 0%
%Inh (MARK2): 0%
%Inh (MARK3): 10%
%Inh (MARK4): 0%
%Inh (MAST1): 0%
%Inh (MEK1): 2%
%Inh (MEK2): 0%
%Inh (MEK3): 0%
%Inh (MEK4): 5%
%Inh (MEK5): 45%
%Inh (MEK6): 0%
%Inh (MELK): 2%
%Inh (MERTK): 0%
%Inh (MET; [1]): 0%
%Inh (MINK): 0%
%Inh (MKK7): 0%
%Inh (MKNK1): 0%
%Inh (MKNK2): 32%
%Inh (MLCK): 0%

CN(c1cccc(CNc2nc(Nc3ccc4c(c3)CC(=O)N4)ncc2C(F)(F)F)c1)S(C)(=O)=O
%Inh (MAPKAPK5): 0%
%Inh (MARK1): 47%
%Inh (MARK2): 39%
%Inh (MARK3): 66%
%Inh (MARK4): 56%
%Inh (MAST1): 0%
%Inh (MEK1): 0%
%Inh (MEK2): 43%
%Inh (MEK3): 62%
%Inh (MEK4): 35%
%Inh (MEK5): 0%
%Inh (MEK6): 0%
%Inh (MELK): 84%
%Inh (MERTK): 80%
%Inh (MET; [1]): 93.9%
%Inh (MINK): 76%
%Inh (MKK7): 0%
%Inh (MKNK1): 0%
%Inh (MKNK2): 28%
%Inh (MLCK): 1%

O=C1NCCc2[nH]c(-c3ccncc3)cc21
%Inh (MAPKAPK5): 46%
%Inh (MARK1): 22%
%Inh (MARK2): 12%
%Inh (MARK3): 25%
%Inh (MARK4): 11%
%Inh (MAST1): 59%
%Inh (MEK1): 8%
%Inh (MEK2): 26%
%Inh (MEK4): 0%
%Inh (MEK5): 35%
%Inh (MEK6): 25%
%Inh (MELK): 21%
%Inh (MERTK): 0%
%Inh (MET; 1 µM): 33%
%Inh (MINK): 55%
%Inh (MKK7): 0%
%Inh (MKNK1): 13%
%Inh (MKNK2): 23%
%Inh (MLCK): 58%

CS(=O)(=O)c1cccc(CNc2nc(Nc3ccc4c(c3)[C@@H]3C[C@@H]4CNC3=O)ncc2C(F)(F)F)c1
%Inh (MAPKAPK5): 0%
%Inh (MARK1): 8%
%Inh (MARK2): 24%
%Inh (MARK3): 67%
%Inh (MARK4): 44%
%Inh (MAST1): 0%
%Inh (MEK1): 39%
%Inh (MEK2): 80%
%Inh (MEK3): 75%
%Inh (MEK4): 89%
%Inh (MEK5): 94.5%
%Inh (MEK6): 5%
%Inh (MELK): 5%
%Inh (MERTK): 98.6%
%Inh (MET; [1]): 93.8%
%Inh (MINK): 90.3%
%Inh (MKK7): 9%
%Inh (MKNK1): 0%
%Inh (MKNK2): 97.6%
%Inh (MLCK): 15%

C[C@@H]1CNc2c(sc3ccc4nc(-c5ccncc5)ccc4c23)C(=O)N1
%Inh (MAPKAPK5): 100%
%Inh (MARK1): 0%
%Inh (MARK2): 0%
%Inh (MARK3): 0%
%Inh (MARK4): 0%
%Inh (MAST1): 12%
%Inh (MEK1): 0%
%Inh (MEK2): 0%
%Inh (MEK3): 13%
%Inh (MEK4): 0%
%Inh (MEK5): 33%
%Inh (MEK6): 0%
%Inh (MELK): 0%
%Inh (MERTK): 100%
%Inh (MET; [1]): 50%
%Inh (MINK): 28%
%Inh (MKK7): 0%
%Inh (MKNK1): 0%
%Inh (MKNK2): 21%
%Inh (MLCK): 54%

COc1cccc(C2=C(Nc3cccc(Cl)c3)C(=O)NC2=O)c1 [SB-341556]
%Inh (MAPKAPK5): 0%
%Inh (MARK1): 0%
%Inh (MARK2): 0%
%Inh (MARK3): 17%
%Inh (MARK4): 0%
%Inh (MAST1): 0%
%Inh (MEK1): 0%
%Inh (MEK2): 0%
%Inh (MEK3): 15%
%Inh (MEK4): 4%
%Inh (MEK5): 38%
%Inh (MEK6): 0%
%Inh (MELK): 0%
%Inh (MERTK): 0%
%Inh (MET; [1]): 0%
%Inh (MINK): 0%
%Inh (MKK7): 10%
%Inh (MKNK1): 0%
%Inh (MKNK2): 27%
%Inh (MLCK): 0%

CCN1CCN(CCCC(=O)Nc2n[nH]c3nc(-c4ccc(O)cc4)c(Br)cc23)CC1 [SB-731579]
%Inh (MAPKAPK5): 0%
%Inh (MARK1): 35%
%Inh (MARK2): 20%
%Inh (MARK3): 0%
%Inh (MARK4): 14%
%Inh (MAST1): 65%
%Inh (MEK1): 0%
%Inh (MEK2): 0%
%Inh (MEK3): 15%
%Inh (MEK4): 0%
%Inh (MEK5): 42%
%Inh (MEK6): 0%
%Inh (MELK): 0%
%Inh (MERTK): 2%
%Inh (MET; [1]): 0%
%Inh (MINK): 0%
%Inh (MKK7): 0%
%Inh (MKNK1): 46%
%Inh (MKNK2): 46%
%Inh (MLCK): 39%

C[C@@H](Oc1cc(-n2cnc3ccc(-c4ccncc4)cc32)sc1C(N)=O)c1ccccc1Cl [GSK483724]
%Inh (MAPKAPK5): 0%
%Inh (MARK1): 8%
%Inh (MARK2): 0%
%Inh (MARK3): 0%
%Inh (MARK4): 20%
%Inh (MAST1): 0%
%Inh (MEK1): 49%
%Inh (MEK2): 0%
%Inh (MEK3): 34%
%Inh (MEK4): 37%
%Inh (MEK5): 78%
%Inh (MEK6): 0%
%Inh (MELK): 0%
%Inh (MERTK): 35%
%Inh (MET; [1]): 9%
%Inh (MINK): 23%
%Inh (MKK7): 56%
%Inh (MKNK1): 0%
%Inh (MKNK2): 7%
%Inh (MLCK): 32%

Cn1ccc2ncnc(Oc3ccc(NC(=O)Nc4cccc(C(F)(F)F)c4)c(F)c3)c21
%Inh (MAPKAPK5): 0%
%Inh (MARK1): 13%
%Inh (MARK2): 9%
%Inh (MARK3): 8%
%Inh (MARK4): 0%
%Inh (MAST1): 0%
%Inh (MEK1): 0%
%Inh (MEK2): 29%
%Inh (MEK3): 3%
%Inh (MEK4): 0%
%Inh (MEK5): 35%
%Inh (MEK6): 0%
%Inh (MELK): 10%
%Inh (MERTK): 98%
%Inh (MET; [1]): 50%
%Inh (MINK): 0%
%Inh (MKK7): 0%
%Inh (MKNK1): 18%
%Inh (MKNK2): 89%
%Inh (MLCK): 0%

COc1cc2c(Nc3ccc(NC(=O)c4ccccc4)cc3)ncnc2cc1OCCCN1CCOCC1 [GSK301329]
%Inh (MAPKAPK5): 0%
%Inh (MARK1): 0%
%Inh (MARK2): 0%
%Inh (MARK3): 0%
%Inh (MARK4): 0%
%Inh (MAST1): 0%
%Inh (MEK1): 86%
%Inh (MEK2): 86%
%Inh (MEK3): 0%
%Inh (MEK4): 5%
%Inh (MEK5): 99.9%
%Inh (MEK6): 0%
%Inh (MELK): 4%
%Inh (MERTK): 65%
%Inh (MET; [1]): 50%
%Inh (MINK): 17%
%Inh (MKK7): 0%
%Inh (MKNK1): 0%
%Inh (MKNK2): 18%
%Inh (MLCK): 0%
